Pf growth 48h: P. falciparum growth inhibition at 48 hours (one generation); P. falciparum luciferase growth in erythrocytes, 48 h; Potency, µM (top dose mostly 28.7 µM), actives largely listed as inhibitors; 310,000 compounds, 5.9% hits
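Firefly luciferase activity from engineered P. falciparum reports growth; inhibitors lower the luminescent signal. Cultures contained 2% hematocrit erythrocytes at 0.1% final parasitemia.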
Pf growth 96h: P. falciparum growth inhibition at 96 hours; 320,000 compounds, 6.9% hits; Potency, µM (series often up to 28.7 µM), hits mostly inhibitors; P. falciparum luciferase reporter growth, 96 h; AID 504834
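P. falciparum expressing integrated firefly luciferase, in erythrocytes at 2% hematocrit, 0.05% parasitemia, incubated with compounds 96 h at 37 C, 5% CO2. Growth inhibition read as loss of luminescence; two-generation exposure targets delayed-death apicoplast inhibitors.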
Sm TGR block: inhibitors of Schistosoma mansoni thioredoxin glutathione reductase; purified TGR, DTNB reduction, TNB absorbance 405 nm; AID 485364; 360,000 compounds, 3% hits; Potency, µM (highest dose often 114 µM), actives largely listed as inhibitors; further: nearly all actives have a fitted effect of over 60% in size
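First, TGR (20 nM dispensed) and NADPH were mixed with compound. Second, a 15 min room-temperature incubation followed. Third, further NADPH and then DTNB were added to start the reaction. Finally, TNB absorbance was monitored kinetically.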
SARS PLP yeast: blocks SARS-CoV papain-like protease in a yeast assay | S. cerevisiae expressing SARS-CoV PLpro, growth rescue | Potency, µM (top dose mostly 32.9 µM), most hits filed as activators | 330,000 compounds, 0.19% hits; calls by dose curve; further: nearly all actives have a fitted effect of over 55% in size
Each line names hits and unclear results; the compound was inactive in the other large screens. Compounds with a hit are over-represented: about 12% of the library has one in this group of screens. Unless noted, the call rests on the fitted dose curve; in most records, active means well fitted curve in the direction sought with a large enough effect; inconclusive means small, poorly fitted or top-dose-only effect, or another doubt; inactive means no such curve, though single readings can be large; an effect the other way counts as inactive or inconclusive.

CCCCN1Cc2cc(C(=O)c3cc(OC)ccc3O)cnc2NC1=O	Pf growth 48h inconclusive, Pf growth 96h 9.3µM
CC(C(O)c1ccc(O)cc1)N1CCC(Cc2ccccc2)CC1 (stereo not drawn)	Pf growth 48h 2.1µM, Pf growth 96h inconclusive
CC(=O)Nc1ccc(S(=O)(=O)NC2C3(C)CCC(C3)C2(C)C)cc1 (stereo not drawn)	none
Cc1cc(C(=O)COC(=O)c2ccc(N)c([N+](=O)[O-])c2)c(C)n1Cc1ccc2c(c1)OCO2	none
COCCn1c(C)cc(C(=O)COC(=O)Cc2n[nH]c(=O)c3ccccc23)c1C	Pf growth 48h inconclusive
COc1cc(C)c(Cl)cc1S(=O)(=O)NCc1ccccn1	none
Clc1ccccc1-c1nnc2sc(-c3ccc4c(c3)OCO4)nn12	Pf growth 48h 12µM
CC1=CC(=C(C#N)c2nc3ccccc3s2)C=C(C)N1CC1CCCO1 (stereo not drawn)	Pf growth 48h inconclusive, Pf growth 96h 2.9µM
O=C(Nc1ccc(OCC(F)(F)C(F)F)c(C(F)(F)F)c1)c1ccccc1O	Pf growth 48h 2.1µM, Pf growth 96h 3.7µM
COc1ccc(OC)c(NC(=O)CN2C(=O)CC(C)Sc3ccccc32)c1 (stereo not drawn)	none (no result: Pf growth 48h, Pf growth 96h, SARS PLP yeast)
CSc1ccc(CNC(=O)C2Cc3cc(S(=O)(=O)N4CCCC4)ccc3N2C(C)=O)cc1 (stereo not drawn)	none
Cc1cccc(NC(=O)COC(=O)c2ccccc2SCC(=O)N2CCCC2)c1	none
OC1CCN(Cc2ccc(OCc3ccccc3)cc2)CC1	Pf growth 96h 4.15µM
CS(=O)(=O)N(CC(=O)NCc1ccccc1)Cc1ccc(Cl)cc1	none (no result: Pf growth 48h)
CC(CCc1ccccc1)NC(C)C(O)c1ccc(O)cc1 (stereo not drawn)	Pf growth 48h inconclusive, Pf growth 96h 1.9µM
N#CC1=C2N=C(N)c3ccccc3N2C2=C(C(=O)CCC2)C1c1ccccc1F (stereo not drawn)	Pf growth 96h inconclusive
Cc1ccc(CSc2nnc(-c3cccs3)n2C)cc1	Pf growth 48h 12µM
COc1ccc(-c2onc(C)c2C)cc1S(=O)(=O)N1CCN(c2ccc(Cl)cc2)CC1	none (no result: Pf growth 48h, Pf growth 96h, SARS PLP yeast)
COCCn1c(C)cc(O)c(C(c2ccccc2)N2CCN(c3ccccc3)CC2)c1=O (stereo not drawn)	Sm TGR block 4.5µM (no result: Pf growth 48h, Pf growth 96h, SARS PLP yeast)
COc1ccccc1C(=O)NC(CCSC)C(=O)OC(C)C(=O)NC1CC1 (stereo not drawn)	none
COc1ccc2ccc(O)c(CN3CC=C(c4ccccc4)CC3)c2c1	Pf growth 48h 1.65µM, Pf growth 96h inconclusive, Sm TGR block 8.91µM
Cc1ccc(S(=O)(=O)N2CCCNCC2)cc1	Pf growth 48h inconclusive, Sm TGR block 15.8µM
CCCOc1ccc(C(=O)C(CN2CCCC2)c2ccccc2)cc1 (stereo not drawn)	Pf growth 48h 10µM, Pf growth 96h inconclusive
COC(CNC(=S)Nc1ccc([N+](=O)[O-])cc1)OC	Sm TGR block inconclusive
Cc1ccc(Nc2ncnc3c2nc2n3CCCC2)c(Br)c1	none (no result: Pf growth 48h, Pf growth 96h, SARS PLP yeast)
CCCCOC(=O)n1c(SCC(=O)N(CC)CC)nc2ccccc21	Pf growth 96h 2.6µM
CCCCSC1=NN1c1nc(N)nc(C)c1CC	Pf growth 96h 8.3µM (no result: Pf growth 48h)
CC(C)(C)NC(=O)c1cnn(-c2ccccc2)c1C1CCN(C(=O)OC(C)(C)C)CC1	none (no result: Pf growth 48h, Pf growth 96h, SARS PLP yeast)
CCCC(C)C1(CC)C(=O)NC(=Nc2ccccc2OC)NC1=O (stereo not drawn)	Pf growth 96h 10µM
O=C(Cn1ncn2c(cc3cc(F)ccc32)c1=O)NC1CCCCC1	none (no result: Pf growth 48h, Pf growth 96h, SARS PLP yeast)
Cc1ccc(N(CC(=O)NCC2CCCO2)C(=O)CCC(=O)Nc2ccccn2)cc1 (stereo not drawn)	Pf growth 96h 0.586µM
C=CCn1c(N)c(C(=O)NCC2CCCO2)c2nc3ccccc3nc21 (stereo not drawn)	Pf growth 48h inconclusive, Pf growth 96h inconclusive
CC(C)(C)c1[nH]nc2c1C(Cc1ccccc1)C(C#N)=C(N)O2 (stereo not drawn)	Pf growth 48h 10.4µM
COc1cc(O)c(C(CC(=O)N2CCCC(C)C2)c2cc(OC)c(OC)c(OC)c2)c(OC)c1 (stereo not drawn)	Pf growth 48h inconclusive, Pf growth 96h inconclusive
CCOC(=O)c1cnc(-n2nc(C)cc2C)nc1Nc1ccc(C)cc1	Pf growth 48h inconclusive, Pf growth 96h inconclusive
CCOC(=O)c1ccc(NC(=O)C2C3C=CC(O3)C2C(=O)O)cc1 (stereo not drawn)	Sm TGR block 56µM
Cc1cccc(C(=O)Nc2nnc(Cc3ccccc3)s2)c1	Pf growth 48h inconclusive, Pf growth 96h 10.4µM
CC1(C)C2CC[C@]1(C)[C@@H](O)C2	none (no result: Sm TGR block, SARS PLP yeast)
Cc1cc(O)c(C(C)C)cc1Cl	Pf growth 48h inconclusive, Pf growth 96h 15µM (no result: Sm TGR block, SARS PLP yeast)
CCCCCn1c(=O)[nH]c2cc(C(=O)NCc3ccc(C)cc3)ccc2c1=O	none (no result: Pf growth 48h, Pf growth 96h, SARS PLP yeast)
O=c1cc(CSc2n[nH]c(-c3ccccc3)n2)[nH]c2ccccc12	none (no result: Pf growth 48h, Pf growth 96h, SARS PLP yeast)
CCn1c(SCC(=O)Nc2ccccc2)nnc1-c1cccs1	none
N#CC1=C(N)S[C@H](C(=O)C23CC4CC(CC(C4)C2)C3)[C@H]1c1ccncc1	Pf growth 48h 10.4µM, Pf growth 96h 4.65µM
O=C(CSc1nc(Nc2ccccc2)nc(N2CCOCC2)n1)Nc1ccc([N+](=O)[O-])cc1	Pf growth 48h 11.7µM (no result: Pf growth 96h)
Cc1cc(C(=O)N2CCC(Cc3ccccc3)CC2)no1	Pf growth 96h 15µM
Cc1cccn2c(/C=N/OCc3ccc(F)cc3)c(-c3ccc(Cl)cc3)nc12	Pf growth 48h inconclusive, Pf growth 96h 11.7µM
CCc1ccc(NC(=O)CCc2nnc3ccc(N4CCCC4)nn23)cc1	none
COc1ccc(CCNC(=O)CCc2c(C)nc3cc(-c4ccccc4)nn3c2C)cc1OC	none (no result: Pf growth 48h, Pf growth 96h, SARS PLP yeast)
CCCCn1c(N)c(N(CCOC)C(=O)C(C)Oc2ccc(Cl)cc2)c(=O)[nH]c1=O (stereo not drawn)	Pf growth 48h inconclusive
CC/C(=N\NC(=O)c1ccccc1O)c1c(O)n(C2CCCCC2)c(=O)[nH]c1=O	Pf growth 48h inconclusive, Pf growth 96h 12µM, Sm TGR block inconclusive
CCc1ccc(-n2nc3ccc(NC(=O)c4cc5ccccc5o4)cc3n2)cc1	none (no result: Pf growth 48h, Pf growth 96h, SARS PLP yeast)
O=C(O)CCC(=O)CCC(=O)c1ccc(Cl)cc1	Sm TGR block 28.2µM (no result: Pf growth 48h)
COc1ccc(-c2cc(=O)oc3cc4occ(C)c4cc23)cc1	Pf growth 48h inconclusive, Pf growth 96h 0.83µM
CN1CCN(C(=O)c2cc3nc(-c4ccc(F)cc4)cc(C(F)(F)F)n3n2)CC1	Pf growth 96h inconclusive (no result: Pf growth 48h)
COc1cccc(NC(=O)C(NC2CCCC2)c2ccccc2)c1 (stereo not drawn)	Pf growth 48h inconclusive, Pf growth 96h inconclusive
COc1ccccc1NS(=O)(=O)c1cc(NC(=O)c2cccs2)ccc1N1CCCCC1	Pf growth 48h inconclusive, Pf growth 96h 3.7µM
